Test results taken from PubChem BioAssay (NCATS).
“And” between values parts separate entries of the source, which are not always exact repeats. Identical values can stand only once. Inconclusive results are not listed. The source made the active and inactive calls. Unless noted, the call rests on the fitted dose curve; in most records, active means well fitted curve in the direction sought with a large enough effect in the repeat runs; inconclusive means weak or mixed curves; inactive means no such curve, though single readings can be large; an effect the other way counts as inactive or inconclusive.

Tests used:
[1] = molecular target: Cytochrome P450 2D6 (Homo sapiens) (UniProt P10635); assay: Cytochrome P450 family 2 subfamily D member 6 (CYP2D6) small molecule antagonists: luciferase biochemical (cell-free) qHTS assay (AID 1645840); further: nearly all actives have a fitted effect of over 55% in size; further: potency means the concentration at half of the fitted maximal effect
Sequence of Cytochrome P450 2D6 (Homo sapiens) (P10635 whole entry, looked up): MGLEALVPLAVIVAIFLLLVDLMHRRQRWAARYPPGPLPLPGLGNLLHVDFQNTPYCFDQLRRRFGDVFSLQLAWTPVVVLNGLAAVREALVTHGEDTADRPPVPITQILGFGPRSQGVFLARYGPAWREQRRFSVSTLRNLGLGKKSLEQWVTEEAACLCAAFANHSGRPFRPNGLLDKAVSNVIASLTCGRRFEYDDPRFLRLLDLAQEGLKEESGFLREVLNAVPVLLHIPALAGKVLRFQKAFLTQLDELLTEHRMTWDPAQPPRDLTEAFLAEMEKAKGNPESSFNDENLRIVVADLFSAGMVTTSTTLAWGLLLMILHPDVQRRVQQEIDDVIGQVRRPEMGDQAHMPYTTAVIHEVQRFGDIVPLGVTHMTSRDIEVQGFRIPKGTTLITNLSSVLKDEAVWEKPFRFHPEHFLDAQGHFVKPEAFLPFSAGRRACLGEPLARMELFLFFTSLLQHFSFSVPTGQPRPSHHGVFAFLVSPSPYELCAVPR
How it was run: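 P450-Glo CYP2D6 system: proluciferin substrate converted by enzyme to luciferin, read by luminescence proportional to activity. Enzyme-substrate mix with compound 10 min at room temperature, then NADPH regeneration 1 h before detection reagent.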

[2] = molecular target: Cytochrome P450 2C9 (Homo sapiens) (UniProt P11712); assay: Cytochrome P450 family 2 subfamily C member 9 (CYP2C9) small molecule antagonists: luciferase biochemical (cell-free) qHTS assay (AID 1645842); further: nearly all actives have a fitted effect of over 55% in size; further: potency means the concentration at half of the fitted maximal effect
Sequence of Cytochrome P450 2C9 (Homo sapiens) (P11712 whole entry, looked up): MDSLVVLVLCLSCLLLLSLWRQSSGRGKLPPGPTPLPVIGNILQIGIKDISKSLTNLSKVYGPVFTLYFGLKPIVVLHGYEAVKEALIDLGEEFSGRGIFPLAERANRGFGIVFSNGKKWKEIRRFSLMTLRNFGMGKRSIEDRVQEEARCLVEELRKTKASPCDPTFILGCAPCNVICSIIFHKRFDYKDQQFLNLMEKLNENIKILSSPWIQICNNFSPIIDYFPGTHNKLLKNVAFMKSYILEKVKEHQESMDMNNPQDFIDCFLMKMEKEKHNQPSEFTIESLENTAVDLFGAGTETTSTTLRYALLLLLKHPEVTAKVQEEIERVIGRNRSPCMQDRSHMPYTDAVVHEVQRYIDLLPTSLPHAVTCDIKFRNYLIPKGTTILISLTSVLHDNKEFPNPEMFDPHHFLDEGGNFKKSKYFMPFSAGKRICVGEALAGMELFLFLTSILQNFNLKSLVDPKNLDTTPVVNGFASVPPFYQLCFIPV
How it was run: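 P450-Glo CYP2C9 system: proluciferin substrate with enzyme in mix containing 0.4% BSA, 10 min at room temperature, then NADPH regeneration solution added and incubated 1 h at 37C. Detection reagent stopped reaction; luminescence read after 20 min as RLU.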

[3] = Primary qHTS for inhibitors of nuclear receptor binding SET domain protein 2 (NSD2) in an isogenic RCH-ACV NSD2 p.E1099K mutant (9B) (AID 1645876; active means well fitted curve in the direction sought with a large enough effect; an effect the other way counts as inactive or inconclusive; further: nearly all actives have a fitted effect of over 70% in size; further: potency means the concentration at half of the fitted maximal effect)
[4] = molecular target: N-terminal Xaa-Pro-Lys N-methyltransferase 1 (Homo sapiens) (UniProt Q9BV86); assay: Confirmatory qHTS for Inhibitors of N-terminal methyltransferase 1 (NTMT1): MTaseGlo Assay (AID 1645874; active means well fitted curve in the direction sought with a large enough effect; an effect the other way counts as inactive or inconclusive;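 further: luminescence from SAH made as NTMT1 methylates SPKRIA peptide using SAM; series mostly up to about 100 µM; nearly all actives have a fitted effect of over 65% in size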)
Sequence of N-terminal Xaa-Pro-Lys N-methyltransferase 1 (Homo sapiens) (Q9BV86 whole entry, looked up): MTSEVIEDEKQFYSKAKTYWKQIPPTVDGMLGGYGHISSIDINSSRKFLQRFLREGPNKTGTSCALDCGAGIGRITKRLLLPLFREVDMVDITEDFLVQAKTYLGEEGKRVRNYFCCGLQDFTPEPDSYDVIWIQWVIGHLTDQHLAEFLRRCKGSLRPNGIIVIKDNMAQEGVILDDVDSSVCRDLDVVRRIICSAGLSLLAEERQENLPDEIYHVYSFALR
How it was run: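 Enzyme mix (125 nM NTMT1, 100 uM SAM) + compound, 15 min RT; + 1 uM SPKRIA, 30 min RT, dark; MTase-Glo reagent 30 min, detection solution 30 min; luminescence. % inhibition vs no-enzyme/DMSO controls, 4-parameter Hill fit.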

[5] = Primary qHTS for inhibitors of nuclear receptor binding SET domain protein 2 (NSD2) in an RCH-ACV wild type WT cells (2C) (AID 1645877; active means well fitted curve in the direction sought with a large enough effect; an effect the other way counts as inactive or inconclusive; further: nearly all actives have a fitted effect of over 70% in size; further: potency means the concentration at half of the fitted maximal effect)

In the case of `CC(C)[C@@H](c1ccc(C(F)(F)F)cc1CN(Cc1cc(C(F)(F)F)cc(C(F)(F)F)c1)c1nnn(C)n1)N1CCC(C(=O)O)CC1`, the Potency [1] was 12 µM (active), the Potency [2] was 15.1 µM (active) and the Potency [3] was 25.8 µM (active).

For `CN(C)C(=O)Nc1cc(-c2ccccc2)ccc1N(C)C`, the Potency [1] was “inactive”, the Potency [2] was 15.1 µM (active) and the Potency [4] was “inactive”. For the same molecule, the Potency [5] was “inactive”.

In the case of `Cc1cc(Nc2nc(-c3ccccc3)nc3ccccc23)n[nH]1`, the Potency [1] was “inactive”, the Potency [2] was 10.7 µM (active) and the Potency [3] was 2.9 µM (active).

With `CCN(c1cc(-c2ccc(CN3CCOCC3)cc2)cc(C(=O)NCc2c(C)cc(C)[nH]c2=O)c1C)C1CCOCC1` the Potency [1] was 23.9 µM (active), the Potency [2] was 3.38 µM (active) and the Potency [3] was “inactive”.

For `CN1CCC(NC(=O)c2cc(-c3c(O)cc(O)cc3Oc3ccc([N+](=O)[O-])cc3)on2)CC1`, the Potency [1] was “inactive”, the Potency [2] was 12 µM (active) and the Potency [3] was 0.23 µM (active). The Potency [5] was 230 nM (active).

For `O=C1C(Cc2ccc(O)cc2)N2C(=O)CCN(C(=O)NCc3ccccc3)C2CN1Cc1cccc2ccccc12` (stereo not drawn), the Potency [1] was 1.07 µM (active), the Potency [2] was 10.7 µM (active) and the Potency [3] was 3.65 µM (active). The Potency [5] was 5150 nM (active).

For `O=C(c1ccccn1)N(Cc1cccs1)C1(C(=O)NC2CCCCC2)CCCCC1`, the Potency [1] was “inactive”, the Potency [2] was 9.52 µM (active) and the Potency [3] was “inactive”. The Potency [5] was “inactive”.

For `O=C(Nc1nnc(-c2ccc3c(c2)OCCO3)o1)C1CCCCC1`, the Potency [1] was “inactive”, the Potency [2] was “inactive” and the Potency [3] was “inactive”. For the same molecule, the Potency [5] was “inactive”.

In the case of `COc1cc2c(cc1OC(C)C)[C@H](c1ccc(Cl)cc1)N(c1ccc(N(C)CC3CCC(N4CCN(C)C(=O)C4)CC3)cc1)C(=O)C2` (stereo partly drawn), the Potency [1] was 21.3 µM (active), the Potency [2] was 6.74 µM (active) and the Potency [3] was 1.83 µM (active) and 2.09 µM (active). The Potency [5] was 817 nM (active) and 1.18 µM (active).
